# In PubChem BioAssay:
# Activity calls are given as the source filed them.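 How the source made its calls, unless noted: active means viability at or below 10% of carrier control in both of two separate runs; inconclusive means viability at or below 10% in only one of the two runs; inactive means the rest.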
# Target: Receptor tyrosine-protein kinase erbB-2 (Homo sapiens) (UniProt P04626)
# Assay: Her2 expression decrease, cell viability multiplex – SKBR3 breast tumor cells, AlphaScreen, ATP viability, primary screen (AID 461;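 active means Her2 level under about 52% in both replicate screens, with viability over 70% of control, limit read from the data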;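 further: lower value means less Her2 protein in the cells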)
# Details: 18-24 h, at 10 µM, active compounds read low
# Sequence of Receptor tyrosine-protein kinase erbB-2 (Homo sapiens) (P04626 whole entry, looked up): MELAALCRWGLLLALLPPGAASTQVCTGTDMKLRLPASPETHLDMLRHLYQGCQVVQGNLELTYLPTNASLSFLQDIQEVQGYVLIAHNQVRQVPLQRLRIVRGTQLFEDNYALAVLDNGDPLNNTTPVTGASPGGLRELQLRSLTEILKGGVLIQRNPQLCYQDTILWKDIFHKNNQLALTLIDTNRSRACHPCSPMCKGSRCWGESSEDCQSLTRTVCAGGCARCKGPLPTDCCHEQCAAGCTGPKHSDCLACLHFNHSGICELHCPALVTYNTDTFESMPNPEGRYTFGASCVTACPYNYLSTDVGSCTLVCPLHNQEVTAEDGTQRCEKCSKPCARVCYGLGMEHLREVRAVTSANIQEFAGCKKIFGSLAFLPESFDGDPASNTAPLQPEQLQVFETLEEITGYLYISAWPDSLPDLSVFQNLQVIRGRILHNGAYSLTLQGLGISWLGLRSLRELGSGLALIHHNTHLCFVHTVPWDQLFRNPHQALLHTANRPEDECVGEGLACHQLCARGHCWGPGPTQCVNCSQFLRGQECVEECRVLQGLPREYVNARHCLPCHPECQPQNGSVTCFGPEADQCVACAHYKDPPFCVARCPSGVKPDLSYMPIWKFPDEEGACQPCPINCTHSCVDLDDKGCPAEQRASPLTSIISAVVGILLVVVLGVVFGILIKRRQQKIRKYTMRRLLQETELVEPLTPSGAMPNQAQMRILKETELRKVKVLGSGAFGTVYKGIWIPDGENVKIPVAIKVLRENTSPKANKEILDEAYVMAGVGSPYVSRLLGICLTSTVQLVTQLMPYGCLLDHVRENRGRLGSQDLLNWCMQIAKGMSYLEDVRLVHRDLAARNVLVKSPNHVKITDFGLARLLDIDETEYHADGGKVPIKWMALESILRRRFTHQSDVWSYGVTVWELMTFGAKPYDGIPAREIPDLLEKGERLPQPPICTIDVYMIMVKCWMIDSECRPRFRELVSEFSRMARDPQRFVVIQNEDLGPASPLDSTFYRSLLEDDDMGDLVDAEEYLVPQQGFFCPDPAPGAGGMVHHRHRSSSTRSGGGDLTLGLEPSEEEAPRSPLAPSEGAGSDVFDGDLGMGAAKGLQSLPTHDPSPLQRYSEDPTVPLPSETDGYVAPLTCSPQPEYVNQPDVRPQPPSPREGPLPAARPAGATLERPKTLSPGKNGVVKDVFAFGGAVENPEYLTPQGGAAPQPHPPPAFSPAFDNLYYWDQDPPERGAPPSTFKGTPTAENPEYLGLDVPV
row,SMILES,Her2 level
1,CC1CCc2nn(CC(=O)NCc3ccc4c(c3)OCO4)cc2C1 (stereo not given),88% (inactive)
2,CCC(C)(C(=O)NC1CCCC1)N(Cc1cccs1)C(C)=O (stereo not given),83.5% (inactive)
3,COc1ccc(CCNC(=O)c2cnn3ccccc23)c(OC)c1OC,98.5% (inactive)
4,CC1CCCN(S(=O)(=O)c2coc(C(N)=O)c2)C1 (stereo not given),119% (inactive)
5,Cn1c(C(=O)NCC2CCCO2)cc2c(=O)n(C)c3ccccc3c21 (stereo not given),89% (inactive)
6,O=C(Nc1cnn(Cc2ccc(Cl)cc2Cl)c1)c1noc2c1CCCC2,91.5% (inactive)
7,Clc1cccc(N2CCN(Cc3nc(-c4ccccc4)no3)CC2)c1,96% (inactive)
8,COC(=O)C1=C(C)NC(C)=C(C(=O)OC)C1C1CC=CCC1 (stereo not given),90.5% (inactive)
9,Cc1nnc(SCC(=O)NCc2ccccc2)s1,110% (inactive)
10,CC1=C(C(=O)Nc2ccc(F)cc2)C(c2cccc(C)c2)n2nc(CCCO)nc2N1 (stereo not given),91.5% (inactive)
11,CCOc1ccc(OCCCCN(C)C)cc1,92.5% (inactive)
12,CCCC(=O)C1=C(N(C)c2ccccc2)CC(C)(C)C(C(=O)OC)C1=O (stereo not given),81% (inactive)
13,CC1Cc2ccccc2N1C(=O)C12CCC(C)(C(=O)C1)C2(C)C (stereo not given),123% (inactive)
14,CC1CN(c2ccc(Oc3ccccc3)cc2)c2nc3c(c(=O)n(CC(N)=O)c(=O)n3C)n2C1 (stereo not given),101% (inactive)
15,COc1ccc(N2CCN(C(c3ccccc3)c3sc4nc(C)nn4c3O)CC2)cc1 (stereo not given),101% (inactive)
16,O=C(CCn1c(=O)oc2ccccc21)NCc1ccco1,115% (inactive)
17,COc1cccc(C2CC(c3ccc(C)cc3)n3nc(N)nc3N2)c1 (stereo not given),112% (inactive)
18,Cc1onc(-c2c(Cl)cccc2Cl)c1C(=O)NCC1CCCO1 (stereo not given),104% (inactive)
19,CC(=O)Nc1cccc(NC(=O)CSc2nn3c(=O)c(C)nnc3s2)c1,91% (inactive)
20,Cc1ccc2cc(CCNC(=O)C(C)C)c(=O)[nH]c2c1C,102% (inactive)

row,SMILES,Her2 level
1,CCOC(=O)c1c(C)n(C)c2c(C)cc(O)c(OC(C)=O)c12,83.5% (inactive)
2,CC(C)(O)C#Cc1ccc(C(=O)N2CCN(C(=O)c3ccco3)CC2)cc1,88% (inactive)
3,COc1ccc(-n2ncc3c(N4CCC(C)CC4)ncnc32)cc1,106% (inactive)
4,CCc1nc2sc(C)c(C)c2c(=O)n1CCO,85% (inactive)
5,COc1cc2c(cc1OC)CN(C(=O)CSc1nc3[nH]ncc3c(=O)n1-c1ccccc1)CC2,97% (inactive)
6,Cc1ccccc1-n1c(Cn2c(=O)sc3ccccc32)nnc1SCC(N)=O,94.5% (inactive)
7,Cc1nc2sc(C(c3cccs3)N3CCOCC3)c(O)n2n1 (stereo not given),100% (inactive)
8,Cc1nc2ccccc2c2oc(C(=O)N3CCN(C(=O)c4ccco4)CC3)cc12,95.5% (inactive)
9,CCC(C)NC(=O)c1cn(CC)c2ccc(S(=O)(=O)N(C)C)cc2c1=O (stereo not given),84% (inactive)
10,O=C(OCN1C(=O)c2ccccc2C1=O)C1CCCCC1,97.5% (inactive)
11,O=C(Nc1nc(-c2ccccn2)cs1)C1CC1,97.5% (inactive)
12,COCCOC(=O)C1=C(C)N=c2s/c(=C\c3cccs3)c(=O)n2C1c1cccs1 (stereo not given),77% (inactive)
13,CCOC(=O)c1sc2nc(NC(=O)C(C)(C)C)sc2c1C,75.5% (inactive)
14,Cn1c(Cc2ccccc2)nnc1SCC(=O)NC1CCCCC1,94.5% (inactive)
15,CCCNC(=O)C1CC(=O)N(c2ccc(OCC(=O)Nc3cc(C)cc(C)c3)cc2)C1 (stereo not given),122% (inactive)
16,O=P(O)(CN1CCCCCC1)CN1CCCCCC1,97.5% (inactive)
17,O=c1oc2c3c4c(cc2cc1-c1nc2ccccc2[nH]1)CCCN4CCC3,65.5% (inactive)
18,CCOC(=O)c1[nH]c(C)c(C(=O)NC)c1C,112% (inactive)
19,CCCOc1ccc(C2C(C(=O)OC)=CN(CCOC)C=C2C(=O)OC)cc1,92% (inactive)
20,CCCCN(CC)CCCNC(=O)c1cc2c(=O)n(C)c3ccccc3c2n1C,77% (inactive)

# Test system: not listed separately
# Assay: reduced viability of SK-BR-3 breast cancer cells – cell-based, 24 h, human, pilot screen (AID 572);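 further: compound exposure lasted between 18 and 24 h rather than exactly 24 h; 100% = carrier-treated control wells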
# Details: SK-BR-3 viability, CellTiter-Glo luminescence, at 10 µM, active compounds read low
row,SMILES,viability
1,CC1CCc2nn(CC(=O)NCc3ccc4c(c3)OCO4)cc2C1 (stereo not given),86.5% (inactive)
2,CCC(C)(C(=O)NC1CCCC1)N(Cc1cccs1)C(C)=O (stereo not given),120% (inactive)
3,COc1ccc(CCNC(=O)c2cnn3ccccc23)c(OC)c1OC,92.5% (inactive)
4,CC1CCCN(S(=O)(=O)c2coc(C(N)=O)c2)C1 (stereo not given),87.5% (inactive)
5,Cn1c(C(=O)NCC2CCCO2)cc2c(=O)n(C)c3ccccc3c21 (stereo not given),95% (inactive)
6,O=C(Nc1cnn(Cc2ccc(Cl)cc2Cl)c1)c1noc2c1CCCC2,94.5% (inactive)
7,Clc1cccc(N2CCN(Cc3nc(-c4ccccc4)no3)CC2)c1,90.5% (inactive)
8,COC(=O)C1=C(C)NC(C)=C(C(=O)OC)C1C1CC=CCC1 (stereo not given),85% (inactive)
9,Cc1nnc(SCC(=O)NCc2ccccc2)s1,97.5% (inactive)
10,CC1=C(C(=O)Nc2ccc(F)cc2)C(c2cccc(C)c2)n2nc(CCCO)nc2N1 (stereo not given),87.5% (inactive)
11,CCOc1ccc(OCCCCN(C)C)cc1,89% (inactive)
12,CCCC(=O)C1=C(N(C)c2ccccc2)CC(C)(C)C(C(=O)OC)C1=O (stereo not given),95% (inactive)
13,CC1Cc2ccccc2N1C(=O)C12CCC(C)(C(=O)C1)C2(C)C (stereo not given),136% (inactive)
14,CC1CN(c2ccc(Oc3ccccc3)cc2)c2nc3c(c(=O)n(CC(N)=O)c(=O)n3C)n2C1 (stereo not given),107% (inactive)
15,COc1ccc(N2CCN(C(c3ccccc3)c3sc4nc(C)nn4c3O)CC2)cc1 (stereo not given),91.5% (inactive)
16,O=C(CCn1c(=O)oc2ccccc21)NCc1ccco1,106% (inactive)
17,COc1cccc(C2CC(c3ccc(C)cc3)n3nc(N)nc3N2)c1 (stereo not given),104% (inactive)
18,Cc1onc(-c2c(Cl)cccc2Cl)c1C(=O)NCC1CCCO1 (stereo not given),111% (inactive)
19,CC(=O)Nc1cccc(NC(=O)CSc2nn3c(=O)c(C)nnc3s2)c1,100% (inactive)
20,Cc1ccc2cc(CCNC(=O)C(C)C)c(=O)[nH]c2c1C,87.5% (inactive)

row,SMILES,viability
1,CCOC(=O)c1c(C)n(C)c2c(C)cc(O)c(OC(C)=O)c12,93% (inactive)
2,CC(C)(O)C#Cc1ccc(C(=O)N2CCN(C(=O)c3ccco3)CC2)cc1,102% (inactive)
3,COc1ccc(-n2ncc3c(N4CCC(C)CC4)ncnc32)cc1,100% (inactive)
4,CCc1nc2sc(C)c(C)c2c(=O)n1CCO,106% (inactive)
5,COc1cc2c(cc1OC)CN(C(=O)CSc1nc3[nH]ncc3c(=O)n1-c1ccccc1)CC2,105% (inactive)
6,Cc1ccccc1-n1c(Cn2c(=O)sc3ccccc32)nnc1SCC(N)=O,96.5% (inactive)
7,Cc1nc2sc(C(c3cccs3)N3CCOCC3)c(O)n2n1 (stereo not given),90% (inactive)
8,Cc1nc2ccccc2c2oc(C(=O)N3CCN(C(=O)c4ccco4)CC3)cc12,79% (inactive)
9,CCC(C)NC(=O)c1cn(CC)c2ccc(S(=O)(=O)N(C)C)cc2c1=O (stereo not given),87% (inactive)
10,O=C(OCN1C(=O)c2ccccc2C1=O)C1CCCCC1,82% (inactive)
11,O=C(Nc1nc(-c2ccccn2)cs1)C1CC1,93.5% (inactive)
12,COCCOC(=O)C1=C(C)N=c2s/c(=C\c3cccs3)c(=O)n2C1c1cccs1 (stereo not given),91.5% (inactive)
13,CCOC(=O)c1sc2nc(NC(=O)C(C)(C)C)sc2c1C,104% (inactive)
14,Cn1c(Cc2ccccc2)nnc1SCC(=O)NC1CCCCC1,107% (inactive)
15,CCCNC(=O)C1CC(=O)N(c2ccc(OCC(=O)Nc3cc(C)cc(C)c3)cc2)C1 (stereo not given),112% (inactive)
16,O=P(O)(CN1CCCCCC1)CN1CCCCCC1,93% (inactive)
17,O=c1oc2c3c4c(cc2cc1-c1nc2ccccc2[nH]1)CCCN4CCC3,79.5% (inactive)
18,CCOC(=O)c1[nH]c(C)c(C(=O)NC)c1C,92% (inactive)
19,CCCOc1ccc(C2C(C(=O)OC)=CN(CCOC)C=C2C(=O)OC)cc1,89% (inactive)
20,CCCCN(CC)CCCNC(=O)c1cc2c(=O)n(C)c3ccccc3c2n1C,76% (inactive)
